HT1080NT lethal = qHTS for induction of synthetic lethality in tumor cells producing 2HG: qHTS for the HT-1080-NT fibrosarcoma cell line; 1.6% of 360,000 active; HT-1080-NT fibrosarcoma viability, CellTiter-Glo ATP luminescence, 48 h; Potency, µM (titrated, usually from 46.1 µM), without a hit: at the highest dose activity, negative = less viability, hits mostly cytotoxic;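 also: NT is the 2HG producing partner of a matched IDH1 knockdown line; potency is read from the fitted curve at half-maximal effect; 0% = DMSO-treated cells and -100% = media-only wells without cells; nearly all actives have a fitted effect of over 55% in size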
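Compounds were tested in concentration-response format on HT-1080-NT cells for 48 hours at 37 degrees C. Cell viability came from CellTiter-Glo luminescence; curves were classified by r2, response magnitude and activity.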
HT1080 IDH1KD tx = qHTS for induction of synthetic lethality in tumor cells producing 2HG: qHTS for the HT-1080-IDH1KD cell line; HT-1080 IDH1 knockdown viability, ATP luminescence, 48 h; Potency, µM (doses to about 46.1 µM), without a hit: at the top dose activity, negative = toxicity, actives largely listed as cytotoxic; 2% of 360,000 active;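 also: potency is read from the fitted curve at half-maximal effect; 0% = DMSO wells and -100% = cell-free medium wells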
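Using the IDH1-knockdown HT-1080 line run in the same batch and compound series as the NT line, viability after 48 h at 37 °C was determined by CellTiter-Glo luminescence and expressed as % activity.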
KB-V1 MDR tox = qHTS assay for MDR1-selective chemotherapeutics: Primary screen using the drug-selected MDR subline cells KB-V1. KB-V1 MDR cells viability, CellTiter-Glo, 72 h. Potency, µM (top dose mostly 46.1 µM), most hits filed as cytotoxic. 3.4% of 400,000 active; also: potency is read from the fitted curve at half-maximal effect; nearly all actives have a fitted effect of over 60% in size
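Cytotoxicity toward P-gp-expressing KB-V1 cells was determined as loss of CellTiter-Glo luminescence after 72 h at 37 degrees C. Compounds were tested in quantitative HTS format across a concentration range, with curves fitted to normalized data.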
KB-3-1 cytotox = qHTS assay for MDR1-selective chemotherapeutics: Primary screen using the parental adenocarcinoma cell KB-3-1; KB-3-1 viability, CellTiter-Glo ATP luminescence, 72 h; Potency, µM (series often up to 46.1 µM), most hits filed as cytotoxic; 1.4% of 400,000 active; also: potency is read from the fitted curve at half-maximal effect; nearly all actives have a fitted effect of over 60% in size
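Luminescent ATP read-out (CellTiter-Glo) measures survival of drug-naive KB-3-1 cells after 72 h compound exposure at 37 °C. Titration series was screened from lowest to highest concentration, with DMSO vehicle plates as background controls.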
IL-1B inflam inh = qHTS for Inhibitors of Inflammasome Signaling: IL-1-beta AlphaLISA Primary Screen; activity change, % at 57.5 µM; THP-1 LPS/ATP IL-1B secretion, AlphaLISA, 16 h; hits give low values; 4.7% of 360,000 active; in the data active = activity change below about -50%; inconclusive = mostly about -30% to -49%
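THP-1 cells pretreated 1 hr with compounds (up to 57.5 uM final), then stimulated with LPS (250 ng/mL final) plus ATP (1.25 mM final); secreted IL-1B measured by AlphaLISA after 16 hr, decreased signal indicating inhibition.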
An asterisk follows results filed as active; i = inactive; ? = inconclusive; nt = no result shown; [ ] = another dose, or the depositor's remark. In the library only some 8.8% were active in any assay of this set; here they are far more common. Unless noted, calls follow the shape of the dose curve; as a rule, active = well fitted curve in the direction sought with a large enough effect; inconclusive = small, poorly fitted or top-dose-only effect, or another doubt; inactive = no such curve, though single readings can be large; an effect the other way counts as inactive or inconclusive. Unless noted, % is scaled to controls: 0 for no effect and ±100 for the full control effect.

SMILES	HT1080NT lethal	HT1080 IDH1KD tx	KB-V1 MDR tox	KB-3-1 cytotox	IL-1B inflam inh
COc1ccc(-c2nn3c(C4CCCCC4)nnc3s2)cc1OC	-3.4%	-17.1%	?	i	-13.4
Cc1oc(-c2cccs2)nc1CN1CCC(CO)(CCOc2ccccc2)CC1	2.9%	11.0%	?	i	-82.7*
CC1CCC2(CC1)NC(=O)N(CC(=O)N1CCN(S(=O)(=O)c3ccccc3)CC1)C2=O (stereo not drawn)	6.9%	5.4%	i	i	4.7
CC1CC(C)(C)Nc2ccc(OC(=O)c3ccco3)cc21 (stereo not drawn)	18.4µM*	23.1µM*	?	?	-114.0*
COc1ccc(N2CC(C(=O)N(C)CC(=O)Nc3ccc(Cl)c(C(F)(F)F)c3)CC2=O)c(OC)c1 (stereo not drawn)	?	?	i	i	?
COc1cc(C2Nc3cccc4cccc(c34)N2)cc(OC)c1OC(C)=O	-0.6%	0.4%	i	?	-20.4
CCOC(=O)c1c(NC(=O)COc2ccccc2)sc2c1CC(C)(C)NC2(C)C	-0.1%	9.1%	?	?	-3.6
COc1ccc(/C=N/Nc2nc(-c3ccc(Cl)cc3)cc(C(F)(F)F)n2)cc1OC	1.8%	-0.3%	7.31µM*	i	-52.9*
Cc1cc(N2CCOCC2)nc2ccc(NC(=O)CCC(=O)N3CCN(c4cccc(C(F)(F)F)c4)CC3)cc12	23.1µM*	?	?	?	-76.8*
Cc1ccc2c(c1)c1ncnc(N3CCOCC3)c1n2C	-4.3%	-18.8%	23.1µM*	i	-23.5
O=P(OC1CCCCC1)(OC1CCCCC1)C(Nc1ccccc1)c1cccnc1 (stereo not drawn)	-19.2%	-21.2%	?	i	-72.0*
COc1cc(Cl)cc(/C=C/c2ccc3ccccc3n2)c1OC(C)=O	14.6µM*	14.6µM*	i	i	-101.5*
CC(=O)Nc1ccc(/C(C)=N/Nc2nc(Nc3cccc4ccccc34)nc(N3CCOCC3)n2)cc1	?	?	?	?	-27.7
O=C(CSC1=NCCN1)NC1CCCCCC1	-5.7%	-16.5%	i	i	-96.8*
CCCCCc1cc(=O)oc2c(C(CCN(CC)CC)c3ccc(N(C)C)cc3)c(OC)cc(OC)c12 (stereo not drawn)	18.4µM*	-25.0%	?	?	0.0
Cc1cc2nnc(SCC(=O)N(C)C3CCS(=O)(=O)C3)n2c2ccccc12 (stereo not drawn)	3.8%	-0.5%	i	i	-11.8
C=CCn1c(NC(=O)c2ccc(C)cc2)c(C#N)sc1=N	19.5%	?	1.3µM*	5.17µM*	-2.3
COc1cccc(C(=O)Nc2c3c(nn2-c2ccc(C)cc2C)CS(=O)(=O)C3)c1OC	nt	nt	i	i	nt
COc1cccc(CNC(=O)c2nnn(CC(=O)Nc3ccc(Br)cc3)c2N)c1	-19.9%	?	i	i	5.3
CCCNC(=O)c1ccc(N2CCC3(CC2)CC(c2cccc(Br)c2)=NO3)c([N+](=O)[O-])c1	-12.9%	-14.4%	i	i	?
Cc1cc(C(=O)COC(=O)c2ccc(O)cc2O)c(C)n1-c1ccc(OC(F)F)cc1	-7.4%	-19.9%	?	16.4µM*	-3.1
c1ccc2c(c1)nnn2-c1ncnc2sc3c(c12)CCCC3	0.5%	-0.2%	16.4µM*	i	0.0
CCOc1cc(C)c(C(C)C)cc1S(=O)(=O)NCc1ccccn1	8.1%	0.4%	9.2µM*	i	-4.5
COc1ccc(NC(=O)COC(=O)C23CC4CC(CC(NC(C)=O)(C4)C2)C3)cc1S(=O)(=O)N1CCOCC1	-1.1%	2.1%	i	i	6.7
Cc1cc2ncn(CCOc3ccccc3)c2cc1C	-7.0%	-17.3%	23.1µM*	i	-9.3
SMILES	HT1080NT lethal	HT1080 IDH1KD tx	KB-V1 MDR tox	KB-3-1 cytotox	IL-1B inflam inh
Cc1ccc(C(=O)Nc2ccc(S(=O)(=O)NC3=NCCCCC3)cc2)cc1S(=O)(=O)N1CCOCC1	-1.8%	-3.7%	i	i	0.0
COc1ccc(CN(C)C(=O)c2cccc(NC(=O)CC3SC(N4CCCCC4)=NC3=O)c2)c(OC)c1 (stereo not drawn)	?	-26.8%	i	16.4µM*	-54.9*
CC1C(c2ccccc2)=Nn2c(=O)n(-c3ccccc3)c(=O)n21 (stereo not drawn)	-1.8%	3.4%	?	i	41.1
COc1ccccc1NCC(=O)N/N=C/c1c(O)ccc2ccccc12	14.6µM*	10.3µM*	i	?	170.9
CCOC(=O)C1=C(Cc2ccc(F)cc2)C(=O)c2ccccc2C1=O	17.8µM*	10µM*	i	i	-71.1*
O=C1C(Br)=Cc2cccc3cccc1c23	2.0%	-1.4%	i	i	-75.0*
COC(=O)C1=C(C(=O)OC)C(C(=O)OC)C(C(=O)OC)C(C(=O)OC)(C(=O)OC)C(C(=O)OC)=C1C(=O)OC (stereo not drawn)	-17.3%	?	?	i	-99.7*
CCCc1cnc2c(c1SCC(=O)Nc1ccc([N+](=O)[O-])cc1)c(=O)n(C)c(=O)n2C	nt	nt	i	i	nt
Cn1cc(C(F)(F)F)nc1-c1ccc(OCC(O)CNCCOc2ccc(O)c(C(N)=O)c2)cc1 (stereo not drawn)	-0.5%	-20.6%	i	i	-8.8
COc1cc2cc(C(=O)Nc3ccc4c(c3)OCCO4)[nH]c2cc1OC	9.8%	17.7%	i	i	-9.6
COc1ccc(C2NCCc3c2[nH]c2ccccc32)cc1COc1ccc(F)cc1 (stereo not drawn)	?	?	?	?	-93.4*
C/C(=N\NC(=O)c1cc(O)ccc1O)c1cccc(NC(=O)c2ccc(Cl)cc2)c1	-1.9%	?	i	i	-86.2*
CN(C)c1cc[n+](CC(=O)Nc2ccc(Oc3ccccc3)cc2)cc1	?	?	?	16.4µM*	-77.0*
O=C(N/N=C/C(Cl)=C\c1ccccc1)c1cnccn1	-2.9%	15.3%	i	i	-81.9*
Nc1cc(=O)[nH]c(SCCSc2ccccc2)n1	2.9%	5.7%	7.31µM*	?	-23.2
Cc1ccc(C)c(NC(=O)CSc2nc3c(c(=O)n2C)SC(C)C3)c1 (stereo not drawn)	-4.9%	-5.0%	i	i	22.5
Cc1cc(NC(=O)COC(=O)c2ccc(S(=O)(=O)N3CCCc4ccccc43)cc2)no1	4.11µM*	4.11µM*	?	14.6µM*	38.2
CCn1c(N2CCN(CC(=O)c3c(C)n(C)c4ccccc34)CC2)nc2c1c(=O)[nH]c(=O)n2C	-18.0%	-13.9%	i	i	-70.7*
CCCCOc1ccc(C(=O)OCC(=O)NC2CCCC2)cc1	-4.6%	-2.7%	i	i	-4.0
CCOC(=O)c1c(C)oc2nc(C)nc(N3CCN(c4ccc(C)cc4C)CC3)c12	nt	nt	i	i	nt
COc1ccc(OC)c(NC(=S)NC(=O)c2ccc(Br)o2)c1	-0.3%	0.3%	?	i	8.8
Cc1cccnc1NC(=S)NC(=O)c1cncc(Br)c1	7.94µM*	10µM*	i	i	-0.9

High-throughput results as filed in PubChem BioAssay.
